In PubChem BioAssay (NCATS):
Inconclusive results are not listed. A call without a number means that no potency is given here. Active and inactive are the calls of the source. Unless noted, calls follow the shape of the dose curve; as a rule, active = well fitted curve in the direction sought with a large enough effect; inconclusive = small, poorly fitted or top-dose-only effect, or another doubt; inactive = no such curve, though single readings can be large; an effect the other way counts as inactive or inconclusive.

tested on: not listed separately; assay: S16 Schwann cell PMP22 intronic element firefly luciferase assay (AID 624032); conditions: S16 rat Schwann cells, PMP22 element FLuc, 24 h; series mostly up to 57.5 µM; also: nearly all actives have a fitted effect of over 30% in size; also: potency is read from the fitted curve at half-maximal effect
Outline: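 Rat S16 Schwann cells stably carrying a PMP22 intronic element-driven Fluc reporter were seeded overnight, then exposed to compounds for 24 h at 37 °C. Luminescence was normalized to PTC124 (positive control) and DMSO (0% activity).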

Q: For `Cc1c(C)n(Cc2ccccc2)c2ccc(C(=O)OCCN(C)C)cc12`, which Potency is on record?
A: inactive

Q: Which Potency does the source give for `C[C@@H](CN(C)C)CN1c2ccccc2Sc2ccccc21` here?
A: inactive

Q: Which Potency does the source give for `CNCCC(Oc1ccccc1C)c1ccccc1` (stereo not given) here?
A: inactive

Q: Which Potency does the source give for `NC(=O)C(=O)N/N=C/c1ccc([N+](=O)[O-])o1` here?
A: 32.2 µM (active)

Q: Which Potency does the source give for `O=C(N/N=C/c1ccccc1O)c1ccncc1` here?
A: inactive

Q: With `COc1c(C)c2c(c(O)c1C/C=C(\C)CCC(=O)O)C(=O)OC2` as the compound, how does the Potency read?
A: 0.976 µM (active)

Q: Which Potency does the source give for `CN1CCN(CCCN2c3ccccc3Sc3ccc(S(=O)(=O)N(C)C)cc32)CC1` here?
A: inactive

Q: For `c1ccc(OCc2ccc(CCCN3CCOCC3)cc2)cc1`, which Potency is on record?
A: inactive

Q: For `O=C1OC(c2ccc(O)cc2)(c2ccc(O)cc2)c2ccccc21`, which Potency is on record?
A: 25.6 µM (active)

Q: For `Oc1c(Cl)cc(Cl)cc1Sc1cc(Cl)cc(Cl)c1O`, which Potency is on record?
A: 18.1 µM (active)

Q: With `Cc1cccc(C)c1NC(=O)CN1CCN(CCCC(c2ccc(F)cc2)c2ccc(F)cc2)CC1` as the compound, how does the Potency read?
A: inactive

Q: Which Potency does the source give for `COc1cccc(CCc2ccccc2OCC(CN(C)C)OC(=O)CCC(=O)O)c1` (stereo not given) here?
A: inactive

Q: For `Oc1c(I)cc(Cl)c2cccnc12`, which Potency is on record?
A: 11.4 µM (active)

Q: Which Potency does the source give for `CC(Cc1cccc(C(F)(F)F)c1)NCCOC(=O)c1ccccc1` (stereo not given) here?
A: inactive

Q: With `CCOC(=O)COc1ccc2c(C)c(CCN(CC)CC)c(=O)oc2c1Cl` as the compound, how does the Potency read?
A: inactive

tested on: not listed separately; assay: S16 Schwann cell PMP22 intronic element beta-lactamase assay (AID 624044; calls by dose curve; also: nearly all actives have a fitted effect of over 15% in size; also: potency is read from the fitted curve at half-maximal effect); conditions: S16 rat Schwann cells, PMP22 element beta-lactamase FRET, 24 h; ratio activity, negative = inhibition: at 38.3 µM (top of the series)
Outline: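 Rat S16 Schwann cells with beta-Lac driven by a PMP22 intronic element, compound-treated 24 h at 37 °C. LiveBLAzer FRET B/G read: 460 nm normalized to potassium clavulanate vs DMSO; 535 nm FRET as viability; concentration-effect curves classified.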

Q: Which Potency does the source give for `Cc1c(C)n(Cc2ccccc2)c2ccc(C(=O)OCCN(C)C)cc12` here?
A: inactive

Q: With `Oc1ccc(O)cc1` as the compound, how does the Potency read?
A: 19.9 µM (active)

Q: With `C[C@@H](CN(C)C)CN1c2ccccc2Sc2ccccc21` as the compound, how does the Potency read?
A: inactive

Q: Which Potency does the source give for `C[C@@H]1C(=O)NC2=Nc3cccc(Cl)c3CN21` here?
A: inactive

Q: With `CCCCCCCCCCOCC(O)CN` (stereo not given) as the compound, how does the Potency read?
A: inactive

Q: For `CNCCC(Oc1ccccc1C)c1ccccc1` (stereo not given), which Potency is on record?
A: inactive

Q: For `NC(=O)C(=O)N/N=C/c1ccc([N+](=O)[O-])o1`, which Potency is on record?
A: inactive

Q: With `CCCCCCCCCCCCCCCC[N+](C)(C)CCN(Cc1ccc(OC)cc1)c1ncccn1` as the compound, how does the Potency read?
A: inactive

Q: With `CN(C)CC/C=C1\c2ccccc2Sc2ccc(Cl)cc21` as the compound, how does the Potency read?
A: inactive

Q: Which Potency does the source give for `CN1CCN(CCCN2c3ccccc3Sc3ccc(S(=O)(=O)N(C)C)cc32)CC1` here?
A: inactive

Q: For `c1ccc(OCc2ccc(CCCN3CCOCC3)cc2)cc1`, which Potency is on record?
A: inactive

Q: Which Potency does the source give for `O=C1OC(c2ccc(O)cc2)(c2ccc(O)cc2)c2ccccc21` here?
A: inactive

Q: For `Clc1ccc2c(c1)CCc1cccnc1C2=C1CCNCC1`, which Potency is on record?
A: inactive

Q: For `CC(=O)N/N=C/c1ccc([N+](=O)[O-])o1`, which Potency is on record?
A: inactive

Q: Which Potency does the source give for `COc1cc2c(cc1OC)C(=O)C(CC1CCN(Cc3ccccc3)CC1)C2` (stereo not given) here?
A: inactive

Q: Which Potency does the source give for `NC(=NCCCCCCN=C(N)/N=C(\N)Nc1ccc(Cl)cc1)/N=C(\N)Nc1ccc(Cl)cc1` here?
A: inactive

Q: With `COc1cccc(CCc2ccccc2OCC(CN(C)C)OC(=O)CCC(=O)O)c1` (stereo not given) as the compound, how does the Potency read?
A: inactive

Q: Which Potency does the source give for `CCN(CC)CCOc1ccc(C(O)(Cc2ccc(Cl)cc2)c2ccc(C)cc2)cc1` (stereo not given) here?
A: inactive

Q: Which Potency does the source give for `CC1=C(C(=O)OC(C)C)C(c2cccc([N+](=O)[O-])c2)C(C(=O)OC2CN(C(c3ccccc3)c3ccccc3)C2)=C(N)N1` (stereo not given) here?
A: inactive

Q: For `CC(Cc1cccc(C(F)(F)F)c1)NCCOC(=O)c1ccccc1` (stereo not given), which Potency is on record?
A: inactive

Q: With `CCOC(=O)COc1ccc2c(C)c(CCN(CC)CC)c(=O)oc2c1Cl` as the compound, how does the Potency read?
A: inactive

target: Glutaminase kidney isoform, mitochondrial (Homo sapiens) (UniProt O94925); assay: qHTS for Inhibitors of Glutaminase (GLS): LOPAC Validation (AID 624146); conditions: glutaminase enzyme activity inhibition; series mostly up to 46.1 µM; also: nearly all actives have a fitted effect of over 60% in size; also: potency is read from the fitted curve at half-maximal effect
Outline: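 hKGA in 45 mM KH2PO4 pH 8.2, 0.02% Tween-20 with pin-transferred compounds; 1 mM L-glutamine (stock) plus glutamate oxidase/HRP/Amplex Red coupling added. Fluorescence read initially and after 30 min at RT.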

Chain of Glutaminase kidney isoform, mitochondrial (Homo sapiens) (O94925 whole entry, looked up, canonical isoform): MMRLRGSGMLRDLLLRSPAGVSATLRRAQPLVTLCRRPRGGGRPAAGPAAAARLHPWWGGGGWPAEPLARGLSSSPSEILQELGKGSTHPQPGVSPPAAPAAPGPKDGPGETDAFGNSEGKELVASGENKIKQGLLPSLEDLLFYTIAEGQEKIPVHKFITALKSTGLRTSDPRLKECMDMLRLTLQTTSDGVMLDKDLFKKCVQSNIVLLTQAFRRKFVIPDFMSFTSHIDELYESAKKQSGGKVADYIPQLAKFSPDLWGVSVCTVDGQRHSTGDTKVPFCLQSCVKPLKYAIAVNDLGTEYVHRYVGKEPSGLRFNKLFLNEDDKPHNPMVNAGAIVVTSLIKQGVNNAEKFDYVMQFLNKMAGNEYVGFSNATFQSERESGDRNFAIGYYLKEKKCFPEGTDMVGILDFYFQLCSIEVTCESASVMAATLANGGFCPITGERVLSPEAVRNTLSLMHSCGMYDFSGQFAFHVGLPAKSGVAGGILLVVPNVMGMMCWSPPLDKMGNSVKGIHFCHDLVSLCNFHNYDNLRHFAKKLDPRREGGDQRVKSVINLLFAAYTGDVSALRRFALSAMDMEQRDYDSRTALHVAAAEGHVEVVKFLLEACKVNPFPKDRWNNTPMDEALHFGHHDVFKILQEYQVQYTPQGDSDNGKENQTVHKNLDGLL

Q: For `Oc1ccc(O)cc1`, which Potency is on record?
A: 2.51 µM (active)

Q: Which Potency does the source give for `C[C@@H]1C(=O)NC2=Nc3cccc(Cl)c3CN21` here?
A: inactive

Q: Which Potency does the source give for `COc1cc2c(cc1O)CC[C@@H]1[C@@H]2CC[C@]2(C)[C@@H](O)CC[C@@H]12` here?
A: 1.58 µM (active)

Q: With `CNCCC(Oc1ccccc1C)c1ccccc1` (stereo not given) as the compound, how does the Potency read?
A: inactive

Q: For `CC[C@H](C)C(=O)O[C@H]1CCC=C2C=C[C@H](C)[C@H](CC[C@@H]3C[C@@H](O)CC(=O)O3)[C@H]21`, which Potency is on record?
A: inactive

Q: With `CC(CCc1ccccc1)NCC(O)c1ccc(O)c(C(N)=O)c1` (stereo not given) as the compound, how does the Potency read?
A: inactive

Q: Which Potency does the source give for `CCCC1O[C@@H]2C[C@H]3[C@@H]4CCC5=CC(=O)C=C[C@]5(C)[C@H]4[C@@H](O)C[C@]3(C)[C@]2(C(=O)CO)O1` (stereo not given in full) here?
A: inactive

Q: For `CCC(NC(C)C)C(O)c1ccc(O)c(O)c1` (stereo not given), which Potency is on record?
A: inactive

Q: With `CC(=O)O[C@H]1C[C@@H]2CC[C@@H]3[C@H](CC[C@@]4(C)[C@H]3C[C@H]([N+]3(C)CCCCC3)[C@@H]4OC(C)=O)[C@@]2(C)C[C@@H]1[N+]1(C)CCCCC1` as the compound, how does the Potency read?
A: inactive

tested on: not listed separately; assay: qHTS of Trypanosoma Brucei Inhibitors: LOPAC Validation (AID 624147); conditions: purified enzyme assay, luminescence, 45 min; series mostly up to 57.5 µM
Outline: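 Screened from lowest to highest concentration, compounds were pinned into TbPYK/substrate mixtures, and ADP (130 uM final) was added. Plates sat at room temperature for 45 min prior to Kinase-Glo Plus detection by luminescence.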

Q: With `Oc1ccc(O)cc1` as the compound, how does the outcome read?
A: inactive

Q: For `C[C@@H]1C(=O)NC2=Nc3cccc(Cl)c3CN21`, which outcome is on record?
A: inactive

Q: With `COc1cc2c(cc1O)CC[C@@H]1[C@@H]2CC[C@]2(C)[C@@H](O)CC[C@@H]12` as the compound, how does the outcome read?
A: inactive

Q: For `CNCCC(Oc1ccccc1C)c1ccccc1` (stereo not given), which outcome is on record?
A: inactive

Q: With `CC[C@H](C)C(=O)O[C@H]1CCC=C2C=C[C@H](C)[C@H](CC[C@@H]3C[C@@H](O)CC(=O)O3)[C@H]21` as the compound, how does the outcome read?
A: inactive

Q: With `CC(CCc1ccccc1)NCC(O)c1ccc(O)c(C(N)=O)c1` (stereo not given) as the compound, how does the outcome read?
A: inactive

Q: For `CCCC1O[C@@H]2C[C@H]3[C@@H]4CCC5=CC(=O)C=C[C@]5(C)[C@H]4[C@@H](O)C[C@]3(C)[C@]2(C(=O)CO)O1` (stereo not given in full), which outcome is on record?
A: inactive

Q: With `CC(C)C[C@H]1C(=O)N2CCC[C@H]2[C@]2(O)O[C@](NC(=O)[C@@H]3C=C4c5cccc6[nH]c(Br)c(c56)C[C@H]4N(C)C3)(C(C)C)C(=O)N12` as the compound, how does the outcome read?
A: inactive

Q: Which outcome does the source give for `CCC(NC(C)C)C(O)c1ccc(O)c(O)c1` (stereo not given) here?
A: inactive

Q: For `CC(=O)O[C@H]1C[C@@H]2CC[C@@H]3[C@H](CC[C@@]4(C)[C@H]3C[C@H]([N+]3(C)CCCCC3)[C@@H]4OC(C)=O)[C@@]2(C)C[C@@H]1[N+]1(C)CCCCC1`, which outcome is on record?
A: inactive
